# Source: the supplement of paper PMC9694430
# Where a name gives a salt, the structure may show the parent alone.
# Experiments:
# Test in all cases: thermal shift delta Tm vs DMSO control; higher = stronger stabilization (binding)
# Settings in all cases: 12.5 µM; protein concentration 2 µM
# [1] = tested on: LOC_OS04G57630-cb004
# Method in brief: (§1)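 The melting temperature shift given here is a triplicate mean, measured against protein that received only DMSO. Melting temperatures came from Boltzmann fits of differential scanning fluorimetry data on E. coli-expressed, purified rice kinase domain constructs. Each 19.5 μl well contained 2 μM kinase, 100 mM potassium phosphate pH 7.5, 150 mM NaCl, 10% glycerol, 5 × SYPRO Orange and compound in DMSO. Plates were scanned from 25°C to 95°C at 0.05°C/s.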
# [2] = tested on: LOC_OS05G07850-cb002
# Method in brief: as §1
# [3] = tested on: LOC_OS05G16824-cb004
# Method in brief: as §1
# [4] = tested on: LOC_OS05G28520-cb001
# Method in brief: as §1
# [5] = tested on: LOC_OS05G30820-cb001
# Method in brief: as §1
# [6] = tested on: LOC_OS05G43570-cb004
# Method in brief: as §1
# [7] = tested on: LOC_OS06G16330-cb003
# LOC_OS06G16330-cb003, sequence (as listed by the source): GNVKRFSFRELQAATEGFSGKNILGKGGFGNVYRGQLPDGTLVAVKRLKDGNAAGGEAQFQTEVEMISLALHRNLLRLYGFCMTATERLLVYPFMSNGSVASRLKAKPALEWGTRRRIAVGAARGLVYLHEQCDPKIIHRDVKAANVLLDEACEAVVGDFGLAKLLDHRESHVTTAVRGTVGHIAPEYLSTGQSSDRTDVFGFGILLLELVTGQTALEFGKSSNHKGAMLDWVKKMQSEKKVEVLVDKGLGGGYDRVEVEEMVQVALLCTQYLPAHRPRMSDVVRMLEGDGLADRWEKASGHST
# Method in brief: as §1
# [8] = tested on: T1, LOC_OS06G22820-cb001
# T1 sequence (whole entry): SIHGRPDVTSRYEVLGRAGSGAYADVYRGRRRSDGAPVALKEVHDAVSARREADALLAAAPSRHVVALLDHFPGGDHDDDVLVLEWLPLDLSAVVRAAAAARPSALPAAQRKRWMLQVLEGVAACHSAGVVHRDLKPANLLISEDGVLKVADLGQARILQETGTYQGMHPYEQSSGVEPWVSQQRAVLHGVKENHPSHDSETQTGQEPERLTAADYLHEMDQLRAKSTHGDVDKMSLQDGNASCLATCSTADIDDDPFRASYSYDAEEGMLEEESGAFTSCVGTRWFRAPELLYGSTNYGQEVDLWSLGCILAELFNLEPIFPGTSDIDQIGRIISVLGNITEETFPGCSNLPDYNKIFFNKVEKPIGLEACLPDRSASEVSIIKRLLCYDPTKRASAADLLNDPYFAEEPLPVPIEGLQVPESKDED
# Method in brief: as §1
# [9] = tested on: LOC_OS07G06570-cb004
# Method in brief: as §1
# [10] = tested on: LOC_OS07G07230-cb001
# Method in brief: as §1
SMILES,thermal shift delta Tm [1] [°C],thermal shift delta Tm [2] [°C],thermal shift delta Tm [3] [°C],thermal shift delta Tm [4] [°C],thermal shift delta Tm [5] [°C],thermal shift delta Tm [6] [°C],thermal shift delta Tm [7] [°C],thermal shift delta Tm [8] [°C],thermal shift delta Tm [9] [°C],thermal shift delta Tm [10] [°C]
COc1cc(OC)c(/C=C/S(=O)(=O)Cc2ccc(OC)c(NCC(=O)O)c2)c(OC)c1,0.06,0.2,-0.41,0.21,0.62,0.71,-0.1,0.75,0.87,0.29
N=C(N)NC(=N)NCCc1ccccc1 [Phenformin HCl],0.25,-0.02,-6.46,0.39,0.48,0.27,-0.35,0.41,0.53,-0.03
C=CC(=O)Nc1ccc2ncnc(Nc3ccc(OCc4cccc(F)c4)c(Cl)c3)c2c1,2.39,1.81,3.11,1.71,0.87,2.77,1.04,2.98,1.79,-0.18
O=c1c(O)c(-c2ccc(O)c(O)c2)oc2cc(O)cc(O)c12 [Quercetin],0.22,10.2,3.82,0.95,0.67,1.19,5.31,1.15,-0.26,-0.07
OC1CCC(Nc2ncc3nc(Nc4c(F)cc(F)cc4F)n([C@H]4CCOC4)c3n2)CC1 (stereo not given in full) [Tanzisertib(CC-930)],-0.03,0.72,2.14,0.46,0.23,0.42,-0.07,0.59,1.81,0.44
CCNC(=O)Nc1ccc(-c2nc(N3CCOC[C@@H]3C)c3c(n2)C(C)(C)S(=O)(=O)C3)cc1,-0.03,1.34,0.19,0.25,0.2,0.77,-0.15,0.67,1.9,0.66
Cn1cc(-c2ccc3ncc(Cc4ccc5ncccc5c4)n3n2)cn1,1.12,5.01,-1.27,0.45,0.48,0.16,2.64,0.5,0.78,0.13
CN1CCN(c2ccc3nc(-c4c(N)c5c(F)cccc5[nH]c4=O)[nH]c3c2)CC1 [Dovitinib (TKI258) Lactate],4.11,8.85,14.8,1.89,1.87,0.71,8.12,0.62,1.96,0.72
CC(C)c1ccc2oc3nc(N)c(C(=O)O)cc3c(=O)c2c1 [Amlexanox],0.42,2.22,2.16,0.29,2.58,0.12,2.5,0.56,0.44,0.63
COc1ccc(CNC(=O)Nc2ncc([N+](=O)[O-])s2)cc1,-0.18,-0.24,0.88,1.04,0.63,0.59,0.38,0.52,0.68,0.25
O=c1[nH]nc(Sc2ncc([N+](=O)[O-])s2)n1-c1ccc2c(c1)OCCO2,-1.46,-1.46,-2.53,0.59,0.64,0.84,-0.58,0.5,3.84,0.07
CC(C)n1nc(-c2ccc3oc(N)nc3c2)c2c(N)ncnc21,0.37,7.34,-0.35,0.63,0.45,0.24,2.84,0.75,1.22,0.29
CN1CCN(C2CCN(C(=O)Nc3cc(Oc4ccc(NC(=O)C5(C(=O)Nc6ccc(F)cc6)CC5)c(F)c4)ccn3)CC2)CC1 [Golvatinib (E7050)],0.73,5.87,-0.83,6.78,0.39,0.58,2.41,0.51,1.02,0.08
CC(C)NC(=O)C1CCC(n2c(NC(=O)c3ccc(F)cc3)nc3ccc(CN4CCC(C(C)(C)O)CC4)cc32)CC1 (stereo not given) [Belizatinib (TSR-011)],6.67,8.98,13,4.12,0.47,0.09,4.55,0.48,1.37,0.49
O=C1NC(=O)[C@@H](c2cn3c4c(cccc24)CCC3)[C@@H]1c1c[nH]c2ccccc12 [Tivantinib (ARQ 197)],0.47,0.25,-2.47,0.49,0.62,0.57,0.29,0.65,0.51,0.56
FC(F)(F)c1ccc(Nc2nc3ccc(Oc4ccnc(-c5ncc(C(F)(F)F)[nH]5)c4)cc3[nH]2)cc1 [Raf265 derivative],1.36,0.46,7.37,1.01,0.29,1.6,1.16,0.73,1.65,0.27
CC[C@@H](N)CNc1ccnc(-c2cc(-c3cnn(C)c3)ccc2O)n1,1.21,8.12,8.38,-0.2,0.07,0.12,4.5,0.55,0.8,0.48
Oc1c2ccccc2c2c3c(cccc13)N=N2,2.27,9.83,9.67,0.7,1.62,1,5.84,0.87,1.14,-0.13
C#Cc1cccc(Nc2ncnc3cc(OCCOC)c(OCCO)cc23)c1,0.14,8.23,0.76,-0.52,0.4,0.13,3.5,0.25,0.7,-0.14
CNC(=O)c1cc(Oc2ccc(NC(=O)Nc3ccc(Cl)c(C(F)(F)F)c3)c(F)c2)ccn1 [Regorafenib (BAY 73-4506)],0.11,1.47,-2.37,0.42,0.34,0.38,-0.02,0.83,0.59,0.35

SMILES,thermal shift delta Tm [1] [°C],thermal shift delta Tm [2] [°C],thermal shift delta Tm [3] [°C],thermal shift delta Tm [4] [°C],thermal shift delta Tm [5] [°C],thermal shift delta Tm [6] [°C],thermal shift delta Tm [7] [°C],thermal shift delta Tm [8] [°C],thermal shift delta Tm [9] [°C],thermal shift delta Tm [10] [°C]
NC(=O)c1ncn([C@@H]2O[C@H](CO)[C@@H](O)[C@H]2O)c1N [AICAR (Acadesine)],0.05,0.57,-1.12,-0.02,0.45,0.5,0.02,0.92,1.07,-0.25
CNc1nc(Nc2cn(C(C)(C)C#N)nc2C)ncc1C(F)(F)F,0.21,3.12,1.76,0.47,0.36,0.56,0.81,0.4,0.68,-0.13
Cc1cc(CS(=O)(=O)c2ccccc2)cc(OCc2ccc(CN3CCC[C@@H]3CO)cc2)c1,0.05,-0.44,-3.52,0.56,0.38,0.08,-0.51,0.68,1.18,0.08
N#Cc1cccc(-c2c[nH]c3ncnc(N4CCOCC4)c23)c1,0.05,12.3,1,0.3,0.46,0.26,3.82,0.53,0.63,0.58
CCS(=O)(=O)N1CC(CC#N)(n2cc(-c3ncnc4[nH]ccc34)cn2)C1,-0.03,4.2,-0.69,0.54,0.72,0.88,2.6,0.77,1.1,0.82
CC1(C)CNc2cc(NC(=O)c3cccnc3NCc3ccncc3)ccc21 [Motesanib Diphosphate (AMG-706)],-0.11,0.52,-3.02,0.68,0.49,0.21,-0.19,0.37,0.75,0.81
O=C(O)[C@]1(Cc2cccc(Nc3nccs3)n2)CC[C@@H](Oc2cccc(Cl)c2F)CC1,1.26,13,2.5,0.88,4.08,0.24,20.6,0.38,0.16,-1.36
CNC(=O)c1cc(COc2nnc(Nc3ccc(Cl)cc3)c3ccoc23)ccn1 [Telatinib],0.3,0.35,-3.58,0.37,0.56,0.21,-0.23,0.39,0.17,0.1
CCNC(=O)C#Cc1ccc2c(C(=Nc3ccc(CN(C)C)cc3)c3ccccc3)c(O)[nH]c2c1,2.92,5.17,8.59,0.18,0.42,0.36,1.85,0.09,0.62,-0.34
FC(F)(F)c1ccc(/C=C/c2nc(COc3ccc(CCCCn4ccnn4)cc3)co2)cc1 [Mubritinib (TAK 165)],0.31,0.65,-1.49,0.05,0.57,0.39,-0.19,0.32,0.47,-1.09
C[C@@H](Nc1cc(F)cc(F)c1)c1cc(C(=O)N(C)C)cc2c(=O)cc(N3CCOCC3)oc12,0.46,-0.67,-4.22,0.89,0.53,0.2,-0.67,0.43,1.06,0.35
CCn1nc(C2CCN(C(=O)CCO)CC2)nc1-c1cnc(N)c(-c2nnc(C(C)(C)C)o2)n1,0.47,8.76,1.95,0.66,0.58,0.43,5.59,0.93,0.86,0.4
O=C(NOC[C@H](O)CO)c1ccc(F)c(F)c1Nc1ccc(I)cc1F,-0.16,-0.38,0.88,0.62,0.37,1.5,0.23,1.03,1.11,0.26
COc1cc2c(Nc3ccc(NC(=O)c4ccccc4)cc3)ncnc2cc1OCCCN1CCOCC1,1.89,5.62,1.9,1.02,0.36,0.4,1.97,0.94,0.77,0.42
CC1(COc2ccc3c(c2)ncn3-c2ccc3cccc(N4CCC(N)CC4)c3n2)COC1,5.42,16.1,11.8,0.28,1.67,0.2,7.62,0.26,0.43,-0.34
COc1cc2c(Oc3ccc(NC(=O)C4(C(=O)Nc5ccc(F)cc5)CC4)cc3F)ccnc2cc1OCCCN1CCOCC1,6.98,13.9,5.71,16,0.55,0.27,9.02,0.8,0.2,0.3
O=c1sn(-c2cccc3ccccc23)c(=O)n1Cc1ccccc1 [Tideglusib],-0.25,-3.79,-13.5,0.99,0.39,0.01,0.99,0.6,1,0.27
COc1cc2ncnc(Oc3ccc(CC(=O)Nc4cnn(C(C)C)c4)cc3)c2cc1OC,1.78,8.95,0.86,0.43,0.37,-0.02,0.82,0.41,1.54,0.45
O=C(Nc1nccs1)C(c1cc(F)ccc1O)N1Cc2ccccc2C1=O (stereo not given),0,-0.08,-0.86,0.12,0.61,-0.04,-0.29,0.38,1.35,0.63
O=C(O)c1ccc(-c2c[nH]c3ncc(-c4ccccc4)cc23)cc1C1CCCC1,3.53,6.21,4.46,1.1,0.74,-0.07,10.4,0.29,-3.29,0.05
